Source: PubChem (National Center for Advancing Translational Sciences (NCATS))
KB-3-1 tox: KB-3-1 parental cell cytotoxicity; KB-3-1 viability, CellTiter-Glo ATP luminescence, 72 h; Potency, µM (highest dose often 46.1 µM), usual class: cytotoxic; 400,000 tested, 1.4% active; AID 1347075; also: nearly all actives have a fitted effect of over 60% in size
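Multi-concentration cytotoxicity screen in KB-3-1 cells grown in DMEM lacking phenol red with 10% FBS. After 72 h at 37 °C with compound, ATP-dependent luminescence was recorded.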
HT1080-NT tox: kills 2HG-producing HT-1080-NT fibrosarcoma cells. Potency, µM (top dose mostly 46.1 µM), hits mostly cytotoxic. 360,000 tested, 1.6% active. HT-1080-NT fibrosarcoma viability, CellTiter-Glo ATP luminescence, 48 h;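 also: NT is the 2HG producing partner of a matched IDH1 knockdown line; nearly all actives have a fitted effect of over 55% in size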
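Compounds were tested in concentration-response format on HT-1080-NT cells for 48 hours at 37 degrees C. Cell viability came from CellTiter-Glo luminescence; curves were classified by r2, response magnitude and activity.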
SW480 rereplic: induces DNA re-replication in SW480 colon adenocarcinoma cells. SW480 DNA re-replication, Hoechst DNA content imaging, 48 h. Potency, µM (highest dose often 46.1 µM), usual class: activators. 340,000 tested, 1.8% active; also: nearly all actives have a fitted effect of over 55% in size
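Readout is total intensity of Hoechst-stained nuclei, excited at 405 nm and collected at 500-530 nm. Compound treatment lasted 48 hr at 37 C in 5% CO2 before staining.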
KB-V1 cytotox: KB-V1 MDR subline cytotoxicity | KB-V1 MDR cells viability, CellTiter-Glo, 72 h | Potency, µM (titrated, usually from 46.1 µM), actives largely listed as cytotoxic | 400,000 tested, 3.4% active | AID 1347076; also: nearly all actives have a fitted effect of over 60% in size
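Potencies derive from concentration-effect curves fitted to normalized luminescence (CellTiter-Glo) of KB-V1 cells treated for 72 h at 37 degrees C in phenol-red-free DMEM containing 10% FBS.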
MCF10A rerep: induces DNA re-replication in MCF 10a normal breast cells. MCF 10A DNA re-replication, Hoechst nuclear intensity, 48 h. Potency, µM (top dose mostly 46.1 µM), actives largely listed as activators. 350,000 tested, 2.9% active. AID 624296; also: nearly all actives have a fitted effect of over 50% in size
HT1080 IDH1KD tx: toxicity to HT-1080 IDH1 knockdown cells (counter line). HT-1080 IDH1 knockdown viability, ATP luminescence, 48 h. Potency, µM (doses to about 46.1 µM), hits mostly cytotoxic. 360,000 tested, 2% active
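Cytotoxicity counter-line: IDH1KD HT-1080, 48 h, CellTiter-Glo. Curves classed by r2, magnitude and activity.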
Large screens that a line does not name were inactive. Shown are actives, neighbours in structure and some others; about 7.9% of the full set was active somewhere. Calls follow the shape of the dose curve; as a rule, active = well fitted curve in the direction sought with a large enough effect; inconclusive = small, poorly fitted or top-dose-only effect, or another doubt; inactive = no such curve, though single readings can be large; an effect the other way counts as inactive or inconclusive.

CC(C)CCn1c(Sc2nc3ccccc3o2)nc2c1c(=O)[nH]c(=O)n2C	SW480 rereplic inconclusive, KB-V1 cytotox 14.6µM, MCF10A rerep inconclusive
COc1ccc(C2=NN(c3ccc(C=O)cc3)C(c3ccccc3)C2)cc1 (centres undefined)	HT1080-NT tox inconclusive, SW480 rereplic inconclusive, MCF10A rerep inconclusive, HT1080 IDH1KD tx inconclusive
CCc1ccc(OCC(=O)Nc2ccc(-c3cc4ccccc4oc3=O)c(OC)c2)cc1	KB-3-1 tox inconclusive, HT1080-NT tox inconclusive, SW480 rereplic 2.3µM, KB-V1 cytotox inconclusive, HT1080 IDH1KD tx inconclusive
O=C(Cn1cnc2c(nnn2Cc2ccc(F)cc2)c1=O)N1CCN(c2ccccc2)CC1	KB-V1 cytotox 9.2µM
COc1ccc([C@H]2C[C@H](O)[C@@H](n3cc(C4CC4)nn3)CN2C(=O)C2CCCCC2)cc1	none (no result: SW480 rereplic, MCF10A rerep)
Oc1ccccc1C=NNC(=S)Nc1ccc(F)cc1	KB-3-1 tox inconclusive, HT1080-NT tox inconclusive, MCF10A rerep inconclusive, HT1080 IDH1KD tx 5.8µM
CC1=C(C(=O)OCc2ccccc2)C(c2cccc([N+](=O)[O-])c2)NC(=O)N1 (centres undefined)	none
COc1ccc(S(=O)(=O)N2CCCCCC2)cc1C(=O)NCc1ccco1	none
COc1cccc(OCc2cc(C3Nc4ccccc4C(=O)N3Cc3ccco3)ccc2OC)c1 (centres undefined)	KB-V1 cytotox 4.1µM
CCCN1C(=O)C(=O)N(CC(=O)N2c3ccccc3NC(=O)CC2C)C1=O (centres undefined)	none (no result: SW480 rereplic, MCF10A rerep)
CCCCC(=O)NC1(C(F)(F)F)C(=O)Nc2c1c(=O)[nH]c(=O)n2-c1ccc(F)cc1 (centres undefined)	none (no result: HT1080-NT tox, SW480 rereplic, MCF10A rerep, HT1080 IDH1KD tx)
CN(C)c1ccc(C=NNC(=S)Nc2ccc(F)cc2)cc1	SW480 rereplic inconclusive, MCF10A rerep 21µM
COc1ccc(C(=O)/C=C/C(=O)N(CC(=O)NC2CCCCC2)Cc2ccccc2)c(O)c1	KB-3-1 tox inconclusive, HT1080-NT tox 3.66µM, SW480 rereplic 6.51µM, MCF10A rerep inconclusive, HT1080 IDH1KD tx 3.66µM
COc1ccc(CCNC(=O)C(C(=O)c2ccccc2)n2cc(Cl)ccc2=O)cc1OC (centres undefined)	KB-V1 cytotox 16µM
CCOC(=O)c1c(C)[nH]c(C)c1S(=O)(=O)N(C)CC(=O)N1CCN(c2ccccc2OC)CC1	KB-V1 cytotox inconclusive (no result: HT1080-NT tox, SW480 rereplic, MCF10A rerep, HT1080 IDH1KD tx)
O=[N+]([O-])/C=C\c1ccc(N2CCCC2)c(F)c1	KB-3-1 tox inconclusive, HT1080-NT tox inconclusive, SW480 rereplic 18µM, KB-V1 cytotox inconclusive, MCF10A rerep 18µM, HT1080 IDH1KD tx 3.3µM
CCCCCC=CCC=CCCCCCCCC(=O)OCC	none (no result: KB-3-1 tox, HT1080-NT tox, KB-V1 cytotox, HT1080 IDH1KD tx)
CN[C@H]1[C@H](O)[C@@H](O[C@@H]2[C@H](O)[C@@H](O[C@H]3OC(CN)=CC[C@H]3N)[C@@H](N)C[C@H]2N)OC[C@@]1(C)O	none (no result: KB-3-1 tox, HT1080-NT tox, KB-V1 cytotox, HT1080 IDH1KD tx)
Brc1cccc[n+]1CCC[n+]1ccccc1Br	KB-3-1 tox inconclusive (no result: HT1080-NT tox, SW480 rereplic, MCF10A rerep, HT1080 IDH1KD tx)
COc1cc(C)ccc1OCCOCCOc1ccccc1[N+](=O)[O-]	none
O=C(CN1CCc2ccccc2C1)NC1CCCC1	SW480 rereplic 18µM
Cc1ccccc1N(C(=O)c1snc(C(N)=O)c1N)C(C(=O)NC1CCCCC1)c1ccc(O)cc1 (centres undefined)	KB-3-1 tox inconclusive, HT1080-NT tox inconclusive, SW480 rereplic 16µM, MCF10A rerep inconclusive, HT1080 IDH1KD tx 9.2µM
Cc1nc2ccccn2c1C(=O)/C=C/c1cccc([N+](=O)[O-])c1	KB-3-1 tox 2.59µM, SW480 rereplic 4.11µM, KB-V1 cytotox inconclusive, MCF10A rerep inconclusive
CC(Oc1ccccc1)C(=O)Nc1nc2c(s1)C(=O)CC(C)(C)C2 (centres undefined)	none
O[C@@H]1CN(CC2CCCCC2)[C@@H](c2ccccc2)C[C@H]1n1cc(-c2ccc(F)cc2)nn1	KB-3-1 tox 16µM, HT1080-NT tox inconclusive, HT1080 IDH1KD tx inconclusive (no result: SW480 rereplic, MCF10A rerep)
Cc1sc2ncnc(SCC(=O)N3CCC(c4noc5ccc(F)cc45)CC3)c2c1C	KB-V1 cytotox 10µM
CCn1c(CCNC(=O)c2ccc(Cl)c(Cl)c2)nnc1SCCOc1ccc(OC)cc1	KB-3-1 tox 21µM, HT1080-NT tox inconclusive, KB-V1 cytotox 5.8µM, HT1080 IDH1KD tx inconclusive
CCCCCCCCN1C(=O)[C@H](CC(=O)N2CCCCC2)C[C@@]2(C(=O)OC)CC(C)(C)CC=C12	HT1080-NT tox inconclusive, KB-V1 cytotox inconclusive, HT1080 IDH1KD tx inconclusive (no result: SW480 rereplic, MCF10A rerep)
COc1cc(OC)cc(C(=O)Nc2sc3c(c2C(N)=O)CCC3)c1	SW480 rereplic inconclusive, MCF10A rerep 0.581µM
O=C(O)c1ccc(-c2nc3ccccc3[nH]2)cc1	none
CCOC(=O)c1sc2ncn(CC(=O)Nc3ccc(F)cc3F)c(=O)c2c1C	none (no result: HT1080-NT tox, SW480 rereplic, MCF10A rerep, HT1080 IDH1KD tx)
